This note sets out measurements from ChEMBL document CHEMBL1961873, “Compounds: GSK PKIS; Assays: Nanosyn kinase panel” (2012).

Experiment [1] addresses Tyrosine-protein kinase Fer (Homo sapiens) (UniProt P16591). The following applies: at 1 µM.
Experiment [2] concerns the target Tyrosine-protein kinase Fes/Fps (Homo sapiens) (UniProt P07332). The following applies: at 0.1 µM.
The target is the same in experiment [3]. The following applies: at 1 µM.
Experiment [4] deals with Fibroblast growth factor receptor 1 (Homo sapiens) (UniProt P11362). The settings on record: at 0.1 µM.
Fibroblast growth factor receptor 1 (Homo sapiens), sequence (P11362 22-822 limits assumed): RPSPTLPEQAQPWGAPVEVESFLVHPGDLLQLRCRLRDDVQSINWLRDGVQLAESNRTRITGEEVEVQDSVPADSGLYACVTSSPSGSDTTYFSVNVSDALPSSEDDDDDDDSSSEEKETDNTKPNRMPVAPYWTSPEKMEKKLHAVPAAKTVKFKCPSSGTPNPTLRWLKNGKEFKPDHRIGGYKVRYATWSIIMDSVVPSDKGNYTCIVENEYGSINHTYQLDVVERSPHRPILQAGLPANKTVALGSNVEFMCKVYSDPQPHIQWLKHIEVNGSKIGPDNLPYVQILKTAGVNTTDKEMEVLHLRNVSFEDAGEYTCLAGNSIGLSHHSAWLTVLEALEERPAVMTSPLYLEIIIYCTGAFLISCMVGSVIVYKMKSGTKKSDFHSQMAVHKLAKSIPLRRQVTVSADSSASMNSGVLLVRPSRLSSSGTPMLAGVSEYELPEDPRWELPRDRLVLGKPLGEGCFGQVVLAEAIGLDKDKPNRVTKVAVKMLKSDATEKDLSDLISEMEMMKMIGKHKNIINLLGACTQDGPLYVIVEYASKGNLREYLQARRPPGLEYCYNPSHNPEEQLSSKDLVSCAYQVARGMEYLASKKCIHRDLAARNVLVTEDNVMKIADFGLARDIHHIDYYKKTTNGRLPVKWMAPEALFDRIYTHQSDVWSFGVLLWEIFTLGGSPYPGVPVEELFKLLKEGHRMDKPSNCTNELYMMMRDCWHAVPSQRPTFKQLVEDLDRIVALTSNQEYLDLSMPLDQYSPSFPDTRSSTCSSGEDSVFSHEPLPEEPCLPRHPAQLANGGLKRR
Experiment [5] shares this target. The settings on record: at 1 µM.
In experiment [6] the target is Fibroblast growth factor receptor 2 (Homo sapiens) (UniProt P21802). The settings on record: at 0.1 µM.
Fibroblast growth factor receptor 2 (Homo sapiens), sequence (P21802 22-821 limits assumed): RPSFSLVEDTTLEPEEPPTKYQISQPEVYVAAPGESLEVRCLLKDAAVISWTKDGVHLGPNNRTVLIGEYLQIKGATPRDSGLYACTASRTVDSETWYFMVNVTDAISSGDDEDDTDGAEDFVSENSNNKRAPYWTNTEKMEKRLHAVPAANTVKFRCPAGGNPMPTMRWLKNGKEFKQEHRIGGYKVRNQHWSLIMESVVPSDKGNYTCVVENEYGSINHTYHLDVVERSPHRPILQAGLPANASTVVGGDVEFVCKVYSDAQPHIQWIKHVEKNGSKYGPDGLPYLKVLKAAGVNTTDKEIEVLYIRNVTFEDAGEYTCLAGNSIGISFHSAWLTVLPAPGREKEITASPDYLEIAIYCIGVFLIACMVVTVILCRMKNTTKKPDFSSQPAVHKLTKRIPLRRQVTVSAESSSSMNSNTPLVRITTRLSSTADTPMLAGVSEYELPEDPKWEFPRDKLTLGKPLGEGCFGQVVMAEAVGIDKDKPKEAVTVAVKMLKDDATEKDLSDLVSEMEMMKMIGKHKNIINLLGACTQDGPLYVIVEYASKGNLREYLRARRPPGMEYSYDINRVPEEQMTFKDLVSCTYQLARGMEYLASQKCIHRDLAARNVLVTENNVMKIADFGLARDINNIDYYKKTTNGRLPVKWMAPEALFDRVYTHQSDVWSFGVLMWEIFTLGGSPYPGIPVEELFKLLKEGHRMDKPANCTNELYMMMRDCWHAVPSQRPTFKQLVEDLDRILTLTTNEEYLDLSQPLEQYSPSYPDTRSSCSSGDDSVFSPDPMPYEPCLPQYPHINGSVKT
Experiment [7] has the same target. The following applies: at 1 µM.
For experiment [8], the target named is Fibroblast growth factor receptor 3 (Homo sapiens) (UniProt P22607). The following applies: at 0.1 µM.
Experiment [9] has the same target. The following applies: at 1 µM.
Experiment [10] concerns the target Fibroblast growth factor receptor 4 (Homo sapiens) (UniProt P22455). The following applies: at 0.1 µM.
Experiment [11] has the same target. The following applies: at 1 µM.
Experiment [12] deals with Tyrosine-protein kinase Fgr (Homo sapiens) (UniProt P09769). The following applies: at 0.1 µM.
Tyrosine-protein kinase Fgr (Homo sapiens), sequence (P09769 2-529 limits assumed): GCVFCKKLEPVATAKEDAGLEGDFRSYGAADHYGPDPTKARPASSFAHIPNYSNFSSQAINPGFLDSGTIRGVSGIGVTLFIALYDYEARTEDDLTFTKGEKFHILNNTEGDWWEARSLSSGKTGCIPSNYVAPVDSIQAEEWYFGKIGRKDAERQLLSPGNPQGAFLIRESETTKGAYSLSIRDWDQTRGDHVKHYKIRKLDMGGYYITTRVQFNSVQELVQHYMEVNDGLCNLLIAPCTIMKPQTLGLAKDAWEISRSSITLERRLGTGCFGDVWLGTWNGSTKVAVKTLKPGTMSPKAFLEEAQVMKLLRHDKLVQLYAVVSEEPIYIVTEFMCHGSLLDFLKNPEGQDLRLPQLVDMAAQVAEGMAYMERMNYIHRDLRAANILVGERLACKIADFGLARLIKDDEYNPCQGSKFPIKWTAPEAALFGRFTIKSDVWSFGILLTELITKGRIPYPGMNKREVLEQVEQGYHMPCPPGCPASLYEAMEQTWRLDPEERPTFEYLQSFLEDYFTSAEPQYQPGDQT
The target is the same in experiment [13]. The following applies: at 1 µM.
Experiment [14] deals with Vascular endothelial growth factor receptor 1 (Homo sapiens) (UniProt P17948). The settings on record: at 0.1 µM.
Vascular endothelial growth factor receptor 1 (Homo sapiens), sequence (P17948 whole entry): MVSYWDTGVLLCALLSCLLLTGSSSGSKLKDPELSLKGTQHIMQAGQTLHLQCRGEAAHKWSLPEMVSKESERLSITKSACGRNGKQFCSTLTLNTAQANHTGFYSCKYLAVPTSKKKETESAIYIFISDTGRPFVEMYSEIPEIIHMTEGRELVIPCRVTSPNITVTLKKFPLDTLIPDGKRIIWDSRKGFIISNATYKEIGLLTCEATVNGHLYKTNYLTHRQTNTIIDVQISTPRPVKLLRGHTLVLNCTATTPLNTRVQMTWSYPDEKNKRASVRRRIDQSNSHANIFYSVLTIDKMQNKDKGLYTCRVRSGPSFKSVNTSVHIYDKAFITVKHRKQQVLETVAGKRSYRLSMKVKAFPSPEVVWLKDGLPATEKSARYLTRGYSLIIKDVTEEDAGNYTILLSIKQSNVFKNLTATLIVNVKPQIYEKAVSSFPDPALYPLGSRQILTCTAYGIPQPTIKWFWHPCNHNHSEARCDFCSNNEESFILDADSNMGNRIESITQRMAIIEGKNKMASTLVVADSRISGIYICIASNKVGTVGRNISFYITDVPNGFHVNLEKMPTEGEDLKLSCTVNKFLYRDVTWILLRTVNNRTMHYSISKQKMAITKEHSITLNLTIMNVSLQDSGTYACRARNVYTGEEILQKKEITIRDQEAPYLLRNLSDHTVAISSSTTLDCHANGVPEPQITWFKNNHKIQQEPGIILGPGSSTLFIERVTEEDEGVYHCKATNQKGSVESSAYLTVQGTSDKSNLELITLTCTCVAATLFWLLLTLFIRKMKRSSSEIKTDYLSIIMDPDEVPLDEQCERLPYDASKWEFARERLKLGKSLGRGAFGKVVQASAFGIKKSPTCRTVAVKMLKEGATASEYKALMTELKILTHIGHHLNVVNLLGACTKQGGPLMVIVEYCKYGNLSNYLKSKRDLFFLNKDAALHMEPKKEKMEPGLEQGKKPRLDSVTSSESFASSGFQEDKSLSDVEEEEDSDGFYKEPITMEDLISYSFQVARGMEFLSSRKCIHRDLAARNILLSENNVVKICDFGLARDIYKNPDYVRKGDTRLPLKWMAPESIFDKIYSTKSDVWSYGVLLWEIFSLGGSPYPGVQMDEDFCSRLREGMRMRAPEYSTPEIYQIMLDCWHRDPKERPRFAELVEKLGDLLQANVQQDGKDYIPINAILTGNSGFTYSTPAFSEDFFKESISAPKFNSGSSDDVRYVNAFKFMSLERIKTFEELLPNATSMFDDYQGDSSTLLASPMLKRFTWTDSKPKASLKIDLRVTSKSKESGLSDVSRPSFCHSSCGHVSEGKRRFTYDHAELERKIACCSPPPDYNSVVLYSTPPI
Experiment [15] has the same target. The settings on record: at 1 µM.
Experiment [16] addresses Receptor-type tyrosine-protein kinase FLT3 (Homo sapiens) (UniProt P36888). The settings on record: at 0.1 µM.
For experiment [17] the target is unchanged. The settings on record: at 1 µM.
Experiment [18] relates to T1, Receptor-type tyrosine-protein kinase FLT3 (Homo sapiens), P36888 [D835Y].
T1 sequence (whole entry): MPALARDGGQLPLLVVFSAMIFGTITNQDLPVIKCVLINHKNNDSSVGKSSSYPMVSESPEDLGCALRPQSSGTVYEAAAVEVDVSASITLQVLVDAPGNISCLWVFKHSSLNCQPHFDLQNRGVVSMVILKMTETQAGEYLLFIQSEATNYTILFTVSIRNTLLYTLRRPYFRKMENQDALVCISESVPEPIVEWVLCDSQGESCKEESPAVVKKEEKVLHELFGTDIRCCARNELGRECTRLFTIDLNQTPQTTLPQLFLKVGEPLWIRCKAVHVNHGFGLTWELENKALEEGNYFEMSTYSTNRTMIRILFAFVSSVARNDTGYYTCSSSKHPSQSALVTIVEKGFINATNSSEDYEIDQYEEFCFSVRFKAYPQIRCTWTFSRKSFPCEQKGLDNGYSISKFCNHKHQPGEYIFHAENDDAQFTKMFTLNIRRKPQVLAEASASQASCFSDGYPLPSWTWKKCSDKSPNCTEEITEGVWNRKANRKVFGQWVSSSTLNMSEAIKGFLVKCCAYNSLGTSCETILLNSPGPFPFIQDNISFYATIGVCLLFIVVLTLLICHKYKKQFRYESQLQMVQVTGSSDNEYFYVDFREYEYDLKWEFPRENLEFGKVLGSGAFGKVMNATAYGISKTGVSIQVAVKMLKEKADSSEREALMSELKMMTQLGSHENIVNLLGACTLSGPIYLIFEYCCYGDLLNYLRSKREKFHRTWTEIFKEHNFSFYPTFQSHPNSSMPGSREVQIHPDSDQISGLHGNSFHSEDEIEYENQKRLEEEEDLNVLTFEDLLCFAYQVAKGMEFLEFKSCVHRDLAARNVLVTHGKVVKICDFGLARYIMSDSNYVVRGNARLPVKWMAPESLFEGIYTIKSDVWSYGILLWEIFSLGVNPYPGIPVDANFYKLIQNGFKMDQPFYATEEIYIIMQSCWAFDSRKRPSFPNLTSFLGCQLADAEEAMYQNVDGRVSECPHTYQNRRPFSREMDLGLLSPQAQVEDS
The following applies: at 0.1 µM.

Experiment [19] deals with Non-receptor tyrosine-protein kinase TYK2 (Homo sapiens) (UniProt P29597). The settings on record: at 1 µM.
Experiment [20] addresses T2, Tyrosine-protein kinase receptor TYRO3 (Homo sapiens) (UniProt Q06418).
T2 sequence (whole entry): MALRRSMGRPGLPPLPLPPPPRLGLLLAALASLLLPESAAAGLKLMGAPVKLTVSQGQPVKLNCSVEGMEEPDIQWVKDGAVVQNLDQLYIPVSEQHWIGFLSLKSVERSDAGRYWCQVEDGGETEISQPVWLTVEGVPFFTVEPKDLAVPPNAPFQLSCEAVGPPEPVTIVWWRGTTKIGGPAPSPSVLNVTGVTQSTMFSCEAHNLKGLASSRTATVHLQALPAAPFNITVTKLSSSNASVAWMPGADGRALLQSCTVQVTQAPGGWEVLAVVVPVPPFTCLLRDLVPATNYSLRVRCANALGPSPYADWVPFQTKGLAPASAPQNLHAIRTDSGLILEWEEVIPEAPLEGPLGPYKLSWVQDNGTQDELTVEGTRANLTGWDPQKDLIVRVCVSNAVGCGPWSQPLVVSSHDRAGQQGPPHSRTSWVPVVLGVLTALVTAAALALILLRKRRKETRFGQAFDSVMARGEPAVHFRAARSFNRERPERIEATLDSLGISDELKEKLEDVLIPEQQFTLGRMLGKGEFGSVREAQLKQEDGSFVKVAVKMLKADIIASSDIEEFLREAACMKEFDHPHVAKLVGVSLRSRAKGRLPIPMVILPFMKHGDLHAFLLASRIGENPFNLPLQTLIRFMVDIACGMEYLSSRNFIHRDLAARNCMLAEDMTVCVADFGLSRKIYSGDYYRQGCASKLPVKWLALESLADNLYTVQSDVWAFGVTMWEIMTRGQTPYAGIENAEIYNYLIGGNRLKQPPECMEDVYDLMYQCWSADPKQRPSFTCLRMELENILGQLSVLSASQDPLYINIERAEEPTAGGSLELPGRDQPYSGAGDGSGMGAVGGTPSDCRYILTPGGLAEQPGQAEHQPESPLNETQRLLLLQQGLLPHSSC
The settings on record: at 0.1 µM.

The structures appear in SMILES notation.

Tyrosine-protein kinase Fer (Homo sapiens), sequence (P16591 whole entry, looked up): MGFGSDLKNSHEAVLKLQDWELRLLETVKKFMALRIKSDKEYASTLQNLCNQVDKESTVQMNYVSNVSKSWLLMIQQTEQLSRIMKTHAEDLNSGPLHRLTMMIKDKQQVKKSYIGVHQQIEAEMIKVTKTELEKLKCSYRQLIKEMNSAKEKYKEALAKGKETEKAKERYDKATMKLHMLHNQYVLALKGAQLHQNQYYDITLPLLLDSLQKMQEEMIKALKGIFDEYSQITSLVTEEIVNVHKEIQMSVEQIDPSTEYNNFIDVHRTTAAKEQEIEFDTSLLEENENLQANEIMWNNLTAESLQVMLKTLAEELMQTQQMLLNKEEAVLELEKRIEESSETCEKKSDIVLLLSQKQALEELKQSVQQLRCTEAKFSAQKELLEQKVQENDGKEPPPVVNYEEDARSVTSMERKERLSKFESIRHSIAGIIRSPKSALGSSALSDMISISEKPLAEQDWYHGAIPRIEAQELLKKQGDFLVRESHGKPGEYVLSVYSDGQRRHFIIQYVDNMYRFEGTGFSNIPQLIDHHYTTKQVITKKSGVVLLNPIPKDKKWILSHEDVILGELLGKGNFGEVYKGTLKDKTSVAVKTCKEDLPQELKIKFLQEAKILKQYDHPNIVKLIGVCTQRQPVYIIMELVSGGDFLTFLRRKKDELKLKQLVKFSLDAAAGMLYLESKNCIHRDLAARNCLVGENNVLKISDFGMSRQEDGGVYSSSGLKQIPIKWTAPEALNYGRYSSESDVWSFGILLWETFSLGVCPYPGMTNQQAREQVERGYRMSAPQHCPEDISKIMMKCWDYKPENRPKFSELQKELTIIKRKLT
Fibroblast growth factor receptor 4 (Homo sapiens), sequence (P22455 22-802 limits assumed): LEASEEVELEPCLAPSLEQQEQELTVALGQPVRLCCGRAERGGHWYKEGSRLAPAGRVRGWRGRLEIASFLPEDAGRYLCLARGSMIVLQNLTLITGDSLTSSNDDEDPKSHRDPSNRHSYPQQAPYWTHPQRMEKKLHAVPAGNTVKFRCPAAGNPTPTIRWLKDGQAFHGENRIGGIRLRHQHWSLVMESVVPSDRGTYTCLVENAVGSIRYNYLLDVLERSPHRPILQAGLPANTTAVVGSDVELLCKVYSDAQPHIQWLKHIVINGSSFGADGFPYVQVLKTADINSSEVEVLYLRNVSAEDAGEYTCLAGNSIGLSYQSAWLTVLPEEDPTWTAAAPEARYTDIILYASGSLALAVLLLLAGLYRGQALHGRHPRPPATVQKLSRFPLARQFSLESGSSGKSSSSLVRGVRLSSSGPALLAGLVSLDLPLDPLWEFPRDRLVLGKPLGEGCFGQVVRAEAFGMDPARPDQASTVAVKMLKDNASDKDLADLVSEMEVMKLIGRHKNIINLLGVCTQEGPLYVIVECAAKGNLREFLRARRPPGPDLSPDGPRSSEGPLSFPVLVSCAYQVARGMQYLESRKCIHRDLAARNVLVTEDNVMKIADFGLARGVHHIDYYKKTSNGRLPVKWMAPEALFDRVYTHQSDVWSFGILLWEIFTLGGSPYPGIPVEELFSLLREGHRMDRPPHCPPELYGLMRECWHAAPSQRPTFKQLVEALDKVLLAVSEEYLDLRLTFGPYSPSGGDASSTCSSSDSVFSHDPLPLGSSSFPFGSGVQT

Usually inhibition stands for the change of the read-out against control, counted positive when it falls. As for `COc1cc(/C=N/Nc2ncnc3c2cnn3C(C)C)ccc1O`, the inhibition is 7.03% in experiment [1]; 1.26% in experiment [2]; 5.37% in experiment [3]; -0.65% in experiment [4]; 2.77% in [5]; 1.99% in experiment [6]. Besides, the inhibition in experiment [7] is 7.97%; in experiment [8] it was 1.62%; in experiment [9], 7.76%; in experiment [10], -8.41%; in experiment [11], 1.4%; in experiment [12], 9.02%. Further, the inhibition was 40.4% in experiment [13]; -0.74% in [14]; 3.88% in experiment [15]; 2.52% in [16]; 22.7% in experiment [17]; -2.61% in experiment [18]. The inhibition in [19] came out at 4.77%; in experiment [20], 4.41%.

`NC(=O)c1cccc(Nc2nccc(Nc3cccc(F)c3)n2)c1`: the inhibition is 14.6% in [1]; 1.24% in experiment [2]; 7.67% in [3]; 9.63% in experiment [4]; 10.2% in experiment [5]; 2.81% in [6]. Also, the inhibition in experiment [7] was determined as 13%; in [8], 4.22%; in experiment [9] it was 9.81%; in [10], 2.38%; in experiment [11], 1.79%; in experiment [12], 5.52%. Further, the inhibition came to 30% in [13]; 1.29% in experiment [14]; 16.4% in experiment [15]; 3.08% in experiment [16]; 16.5% in experiment [17]; 1.55% in [18]. The inhibition in experiment [19] was 32.4%; in [20] it was 10.5%.

As for `c1ccc(Cc2nc3ccc(Nc4ncnc5ccccc45)cc3[nH]2)cc1`, the inhibition in [1] was determined as 6.1%; in experiment [2], 1.75%; in [3], 3.02%; in experiment [4] it was 2.15%; in experiment [5] it was 1.67%; in experiment [6], 5.23%. The inhibition in [7] was 7.58%; in experiment [8], 4.51%; in [9], 5.34%; in [10], -1.72%; in experiment [11], -0.04%; in experiment [12] it was 5.51%. Further, the inhibition in experiment [13] stood at 18.2%; in experiment [14], 0.86%; in [15] it was 4.39%; in experiment [16], 0.83%; in experiment [17], 3.55%; in [18], 4.82%. The inhibition in [19] was -0.14%; in [20] it was 1.48%.

Take `CN(C)CCCn1c(-c2nonc2N)nc2cnccc21`: the inhibition worked out at 3.54% in [1]; 2.93% in experiment [2]; 2.95% in [3]; 3.21% in [4]; 3.42% in [5]; 2.86% in experiment [6]. Moreover, the inhibition was 6.36% in experiment [7]; 6.01% in experiment [8]; 3.96% in experiment [9]; -1.87% in experiment [10]; 1.11% in experiment [11]; 1.37% in [12]. The inhibition in experiment [13] was 2.22%; in experiment [14], 1.09%; in experiment [15], 2.77%; in [16], 2.53%; in [17], 1.85%; in [18], -5.34%. Besides, the values for the inhibition in experiment [19] and in experiment [20] were -2.04% and 1.74%, respectively.

`COc1cc(Nc2nccc(-c3cnn4ncccc34)n2)cc(OC)c1`: the inhibition in experiment [1] was 58.6%; in [2], 10.7%; in experiment [3], 53.2%; in [4], -4.05%; in experiment [5], 7.3%; in experiment [6], 1.71%. Also, the inhibition in experiment [7] was 23%; in experiment [8], 4%; in experiment [9], 20.5%; in [10], 1.2%; in [11] it was 0.03%; in [12] it was 6.85%. In addition, the inhibition is 36.9% in experiment [13]; 10.4% in experiment [14]; 30.9% in [15]; 59.6% in experiment [16]; 90.8% in experiment [17]; 27% in experiment [18]. For the same molecule, the inhibition was found to be 31.8% in experiment [19] and 1.77% in experiment [20].

Regarding `NS(=O)(=O)c1ccc(N/N=C2\C(=O)Nc3ccc(Cl)cc32)cc1`, the inhibition in experiment [1] is 7.24%; in experiment [2], 2.52%; in experiment [3], 2.84%; in experiment [4] it was 1.63%; in experiment [5], 1%; in experiment [6] it was 2.43%. The inhibition is 14.7% in experiment [7]; 5.81% in experiment [8]; 13% in experiment [9]; -1.18% in experiment [10]; 0.91% in [11]; 4.13% in experiment [12]. In addition, the inhibition in experiment [13] was 7.63%; in experiment [14], 2.91%; in experiment [15] it was 8.28%; in experiment [16], 16.4%; in [17], 66.7%; in experiment [18], -0.18%. The figures for the inhibition in experiment [19] and in experiment [20] were 0.36% and 3.25%, respectively.

In the case of `OCc1ccc(-c2nc(-c3ccccn3)c(-c3ccc4c(c3)OCO4)[nH]2)cc1`, the inhibition in [1] is 5.49%; in experiment [2], 3.6%; in [3], 4.6%; in experiment [4], 5.91%; in experiment [5], 5.71%; in [6], 5.49%. The inhibition amounted to 10.1% in experiment [7]; 6.26% in experiment [8]; 7.28% in experiment [9]; 0.04% in experiment [10]; 4.36% in experiment [11]; 3.43% in experiment [12]. Also, the inhibition in [13] is 8.26%; in experiment [14], 0.94%; in experiment [15] it was 2.09%; in experiment [16], 3.25%; in experiment [17], 5.93%; in experiment [18] it was 0.22%. For the same molecule, the figures for the inhibition in [19] and in [20] were -3.23% and 3.25%, respectively.
